Measurements published in PubChem BioAssay (NCATS).
Where “and” joins values, the source holds several entries; their conditions need not be identical. Equal values may be shown once. Records with an inconclusive call do not appear. Calls of active or inactive are those of the source. Calls come from the whole dose curve; as a rule, active = well fitted curve in the direction sought with a large enough effect; inconclusive = small, poorly fitted or top-dose-only effect, or another doubt; inactive = no such curve, though single readings can be large; an effect the other way counts as inactive or inconclusive.

Assays:
[1] = Cell Viability - LYMP2-007 (AID 979);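 note: cells exposed to compound for 24 h before reading; nearly all actives have a fitted effect of over 60% in size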; note: potency is the fitted concentration of half-maximal effect
Summary of the method: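 Human lymphoblastoid LYMP2-007 cells (2500/well) preincubated 5 h at 37 C, then treated 24 h at 37 C in complete medium. Viability by CellTiter-Glo ATP luminescence after 30 min at room temperature; AC50 from Hill fits.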

[2] = Cell Viability - LYMP2-008 (AID 980); note: nearly all actives have a fitted effect of over 60% in size; note: potency is the fitted concentration of half-maximal effect
Summary of the method: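 LYMP2-008 lymphoblastoid cells (2500/well) plated 5 h, then treated 24 h at 37 C in complete medium. Viability read as intracellular ATP by CellTiter-Glo luminescence after 30 min at room temperature; AC50 from Hill fits.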

[3] = Cell Viability - LYMP2-010 (AID 981); note: nearly all actives have a fitted effect of over 55% in size; note: potency is the fitted concentration of half-maximal effect
Summary of the method: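 Human lymphoblastoid LYMP2-010 cells (2500/well) treated 24 h at 37 C in complete medium; viability read as intracellular ATP by CellTiter-Glo luminescence. AC50 from Hill fits of concentration-response data; tetraoctylammonium bromide positive control.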

[4] = Cell Viability - LYMP2-012 (AID 982);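 note: cellular ATP by luciferase luminescence where a drop means cytotoxicity; cells exposed to compound for one day before reading; nearly all actives have a fitted effect of over 55% in size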; note: potency is the fitted concentration of half-maximal effect
[5] = Cell Viability - LYMP2-014 (AID 983); note: nearly all actives have a fitted effect of over 50% in size; note: potency is the fitted concentration of half-maximal effect
Summary of the method: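 LYMP2-014 human lymphoblastoid cells, 2500/well, treated 24 h at 37 C in complete medium; viability by CellTiter-Glo ATP luminescence after 30 min at room temperature. AC50 from Hill fits of qHTS concentration-response; tetraoctylammonium bromide positive control.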

[6] = Cell Viability - LYMP2-018 (AID 985);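 note: compound exposure lasted 24 hr at 37 °C; nearly all actives have a fitted effect of over 50% in size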; note: potency is the fitted concentration of half-maximal effect
Summary of the method: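 Human lymphoblastoid LYMP2-018 cells, 2500/well, settled 5 hr at 37 C then exposed to compound 24 hr at 37 C; intracellular ATP measured by CellTiter-Glo luminescence. AC50 from Hill-equation concentration-response fits.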

[7] = Cell Viability - LYMP2-020 (AID 986); note: nearly all actives have a fitted effect of over 55% in size; note: potency is the fitted concentration of half-maximal effect
Summary of the method: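 Human lymphoblastoid LYMP2-020 cells (2500/well) preincubated 5 h at 37 C, then treated 24 h at 37 C. Viability measured as intracellular ATP by CellTiter-Glo luminescence after 30 min at room temperature; AC50 from Hill fits.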

[8] = Cell Viability - LYMP2-022 (AID 987); note: nearly all actives have a fitted effect of over 55% in size; note: potency is the fitted concentration of half-maximal effect
Summary of the method: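 LYMP2-022 lymphoblastoid cells (2500/well, complete medium) were treated with compounds for 24 hours at 37 C; intracellular ATP was then read by CellTiter-Glo luminescence after 30 min at room temperature. AC50 values were derived from Hill-equation fits.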

[9] = Cell Viability - LYMP2-024 (AID 988); note: nearly all actives have a fitted effect of over 60% in size; note: potency is the fitted concentration of half-maximal effect
Summary of the method: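 Human lymphoblastoid LYMP2-024 cells (2500/well) rested 5 hr, then treated with compound for 24 hr at 37 C in complete medium. Viability was measured as intracellular ATP by CellTiter-Glo luminescence. AC50 values came from Hill-equation fits.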

[10] = Cell Viability - LYMP2-026 (AID 989); note: nearly all actives have a fitted effect of over 50% in size; note: potency is the fitted concentration of half-maximal effect
Summary of the method: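 Human lymphoblastoid LYMP2-026 cells, 2500/well, exposed to compound 24 h at 37 C in complete medium. Viability as intracellular ATP by CellTiter-Glo luminescence; AC50 from Hill fits of qHTS concentration-response.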

[11] = Cell Viability - LYMP1-002 - Assay at 24 hr (AID 993); note: potency is the fitted concentration of half-maximal effect
Summary of the method: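 Human lymphoblastoid LYMP1-002 cells (2500/well) treated 24 h at 37 °C; viability as intracellular ATP by CellTiter-Glo luminescence. Tetraoctylammonium bromide as positive control; AC50 from Hill-equation fits of qHTS concentration-response.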

[12] = Cell Viability - LYMP1-002 - Assay at 40 hr (AID 994); note: nearly all actives have a fitted effect of over 60% in size; note: potency is the fitted concentration of half-maximal effect
Summary of the method: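 LYMP1-002 human lymphoblastoid cells (2500/well, complete medium) were treated with compounds for 40 hr at 37 C. Intracellular ATP was measured by CellTiter-Glo luminescence, and AC50 values came from Hill-equation fits of concentration-response data; tetraoctylammonium bromide was the positive control.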

[13] = target: Alpha-galactosidase A (Homo sapiens) (UniProt P06280); experiment: Counterscreen for Glucocerebrosidase Inhibitors: qHTS Assay for Human alpha-Galactosidase at pH 4.5 (AID 992)
Chain of Alpha-galactosidase A (Homo sapiens) (P06280 whole entry, looked up): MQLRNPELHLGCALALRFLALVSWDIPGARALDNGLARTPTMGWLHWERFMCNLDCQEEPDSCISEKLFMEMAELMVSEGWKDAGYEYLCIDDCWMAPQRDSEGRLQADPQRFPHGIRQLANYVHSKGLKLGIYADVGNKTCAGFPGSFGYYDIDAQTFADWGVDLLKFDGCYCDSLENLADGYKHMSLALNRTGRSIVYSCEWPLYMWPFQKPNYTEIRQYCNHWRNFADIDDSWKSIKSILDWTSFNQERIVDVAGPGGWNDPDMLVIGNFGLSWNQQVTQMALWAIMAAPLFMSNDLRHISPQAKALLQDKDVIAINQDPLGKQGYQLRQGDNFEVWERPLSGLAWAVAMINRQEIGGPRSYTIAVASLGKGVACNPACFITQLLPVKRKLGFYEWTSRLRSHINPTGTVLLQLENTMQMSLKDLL
Summary of the method: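 Human enzyme (2 nM) with 80 uM 4-methylumbelliferyl alpha-D-galactopyranoside in 50 mM citric acid, 0.005% Tween-20, pH 4.5, 20 min at room temperature. Compounds 0.7 nM–77 uM; fluorescence Ex 365/Em 440 after pH 10 stop; AC50 from Hill fits.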

[14] = target: alpha-glucosidase (Oryza sativa, rice) (UniProt Q653V4); experiment: Counterscreen for Glucocerebrosidase Inhibitors: qHTS Assay for Rice alpha-Glucosidase at pH 5.0 (AID 997)
Summary of the method: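 Rice alpha-glucosidase (4 nM final) with 400 uM 4-methylumbelliferyl-alpha-D-glucopyranoside in citrate buffer pH 5.0, 20 min at room temperature, stopped at pH 10; fluorescence 365/440 nm, compounds 0.7 nM–77 uM, AC50 from Hill fits.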

[15] = target: Alpha-galactosidase (Coffea arabica) (UniProt Q42656); experiment: Counterscreen for Glucocerebrosidase Inhibitors: qHTS Assay for Coffee Bean alpha-Galactosidase at pH 5.9 (AID 998)
Chain of Alpha-galactosidase (Coffea arabica) (Q42656 whole entry, looked up): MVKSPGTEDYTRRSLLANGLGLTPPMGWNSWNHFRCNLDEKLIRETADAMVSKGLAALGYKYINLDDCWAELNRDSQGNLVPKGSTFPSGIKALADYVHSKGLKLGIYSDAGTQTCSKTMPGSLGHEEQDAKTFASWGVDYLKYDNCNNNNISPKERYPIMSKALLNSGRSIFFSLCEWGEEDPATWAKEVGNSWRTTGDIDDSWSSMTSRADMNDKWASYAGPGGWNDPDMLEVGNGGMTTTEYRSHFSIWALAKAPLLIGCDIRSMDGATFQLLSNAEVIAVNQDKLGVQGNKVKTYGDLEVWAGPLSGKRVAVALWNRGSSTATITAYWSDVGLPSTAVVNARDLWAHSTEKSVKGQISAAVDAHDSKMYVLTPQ
Summary of the method: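 Green coffee bean enzyme (2 nM final) was incubated with compounds (0.7 nM–77 uM) and 4-methylumbelliferyl alpha-D-galactopyranoside (80 uM) in citrate buffer pH 5.9, 20 min at room temperature. High-pH stop; fluorescence 365/440 nm; AC50 from Hill fits.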

[16] = Counterscreen for APE1 Inhibitors: Fluorescent Dye Displacement Validation Assay (AID 1707)
Summary of the method: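 Thiazole Orange (250 nM) bound to 50 nM TAMRA-labelled dsDNA with tetrahydrofuran abasic site; displacement by DNA-binding compounds lowers fluorescence. Buffer 50 mM Tris-HCl pH 7.5, 50 mM NaCl, 2 mM MgCl2, 0.01% Tween-20; endpoint read at 480/540 nm.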

[17] = target: Endonuclease 4 (Escherichia coli (strain K12)) (UniProt P0A6C1); experiment: Counterscreen for APE1 Inhibitors: qHTS Validation Assay for Inhibitors of Endonuclease IV (AID 1708); note: potency is the fitted concentration of half-maximal effect
Summary of the method: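 Concentration-response counterscreen run identically to the APE1 assay: 15 min room-temperature preincubation of 2 nM enzyme with compound, reaction started with 50 nM quenched abasic DNA, progress taken from kinetic fluorescence.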

Measured: Potency

CCCCCCCCOC(=O)c1ccccc1C(=O)OCCCCCCCC
not listed: [13] | [14] | [15] | [16] | [17]
inactive: all other assays above

O=[N+]([O-])c1ccc(F)c([N+](=O)[O-])c1
inactive: [4] | [5] | [7] | [10] | [11] | [12]

C[C@@H]1[C@@H]2Cc3ccc(O)cc3[C@@]1(C)CCN2CC1CC1
inactive: [13] | [14] | [15]

Cc1c2ccncc2c(C)c2c1[nH]c1ccccc12
active: [17] 2.82 µM
inactive: [13] | [14] | [15] | [16]

O=C1C2CC=CCC2C(=O)N1SC(Cl)(Cl)Cl (stereo not drawn)
active: [1] 7.94 µM and 5.01 µM | [2] 12.6 µM and 10 µM | [3] 2.51 µM and 3.16 µM | [4] 2.51 µM and 5.01 µM | [5] 5.01 µM and 6.31 µM | [6] 3.98 µM and 7.94 µM | [7] 3.16 µM and 5.01 µM | [8] 2 µM and 3.98 µM | [9] 1.58 µM and 3.16 µM | [10] 3.98 µM and 6.31 µM | [11] 7.94 µM | [12] 15.8 µM

CCCN1CCc2cc(O)cc3c2[C@H]1Cc1ccc(O)c(O)c1-3
inactive: [13] | [14] | [15]

ClC=C(Cl)Cl
not listed: [13] | [14] | [15] | [16] | [17]
inactive: all other assays above

C[C@]12Cc3cn4c(nc3C=C1CCC1C2CC[C@@]2(C)[C@H]1CC[C@@]2(O)C#N)nc1ccccc14 (stereo partly drawn)
inactive: [16] | [17]

c1ccc2c(c1)[I+]c1ccccc1-2
inactive: [13] | [14] | [15]

N#CCCN
inactive: [13] | [14] | [15]

O=C/C=C/c1ccccc1
not listed: [13] | [14] | [15] | [16] | [17]
inactive: all other assays above

O=CC=O
not listed: [13] | [14] | [15] | [16] | [17]
inactive: all other assays above

O=[N+]([O-])c1ccccc1
not listed: [13] | [14] | [15] | [16] | [17]
inactive: all other assays above

C[N+]1(C)[C@@H]2CC[C@H]1CC(OC(=O)c1c[nH]c3ccccc13)C2 (stereo partly drawn)
inactive: [13] | [14] | [15]

CCOC(=O)c1ccccc1C(=O)OCC
not listed: [13] | [14] | [15] | [16] | [17]
inactive: all other assays above

Clc1ccccc1Cl
not listed: [13] | [14] | [15] | [16] | [17]
inactive: all other assays above

S=C=S
not listed: [13] | [14] | [15] | [16] | [17]
inactive: all other assays above

CCCCCl
not listed: [13] | [14] | [15] | [16] | [17]
inactive: all other assays above

C[C@H]1CCC[C@H](O)CCCCCc2cc(O)cc(O)c2C(=O)O1
not listed: [13] | [14] | [15] | [16] | [17]
inactive: all other assays above

C[C@H]1CC[C@@H]2[C@@H](C)[C@H]3[C@H](C[C@H]4[C@@H]5CC=C6CC(O[C@@H]7O[C@H](CO)[C@H](O)[C@H](O[C@@H]8O[C@H](CO)[C@@H](O)[C@H](O)[C@H]8O)[C@H]7O[C@H]7O[C@@H](C)[C@H](O)[C@@H](O)[C@H]7O)CC[C@]6(C)[C@H]5CC[C@]34C)N2C1 (stereo partly drawn)
inactive: [10]
active: [1] 50.1 µM | [2] 50.1 µM | [3] 39.8 µM | [4] 31.6 µM | [5] 50.1 µM | [11] 25.1 µM | [12] 39.8 µM
